These results are taken from PubChem BioAssay (NCI).

This is part of a sample that, as a whole, favours compounds with a hit. Of some 83,000 tested, about 20% had one in any assay.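 Cell lines were cultured in 96-well plates, exposed to a single compound concentration, and assessed for percent growth 48 hours later.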 The source made the active and inactive calls. How the source made its calls: active means growth percent below 10; inactive means the rest.

The test system of this assay is HL-60(TB) leukemia. The assay can be described thus: NCI-60 one-dose screen, 48 h (100 = growth as untreated, 0 = no growth, -100 = all killed). As to conditions: 10 µM unless noted.
With `CC(=O)OC[C@H](O)[C@@]1(O)CC[C@H]2[C@@H]3CCC4=CC(=O)CC[C@]4(C)[C@H]3[C@@H](O)C[C@@]21C`, the growth is 101% (inactive). For the molecule `NS(=O)(=O)N(c1cc(C(F)(F)F)cc(C(F)(F)F)c1)C1CCN(Cc2ccc(F)cc2)CC1`, the growth was 26.3% (inactive). The value for `Cc1ccc(C2=Nc3c(N)nc(N)nc3NC(c3cccc(Nc4ccnc5cc(C(F)(F)F)ccc45)c3)C2)cc1` (configuration not stated) was -11.3% (active).

As for `C=C1C(=O)O[C@H]2[C@H]1CC/C(COC(=O)/C=C\C(=O)NCc1ccc(Cn3c(=O)sn(CCI)c3=O)cc1)=C\CC[C@@]1(C)O[C@@H]21`, the growth was -34.7% (active). For the molecule `COc1ccc2nc(N/N=C(\C)c3ccccn3)cc(C)c2c1`, the growth was -64.7% (active). Regarding `CCCCOc1nc2ccc(C)cc2cc1/C=C/C(=O)/C=C(O)/C=C/c1cc2cc(C)ccc2nc1OCCCC`, the growth is 99% (inactive). As for `Clc1ccc2c(NC3CCC(NC4CCCCC4)CC3)ccnc2c1` (configuration not stated), the growth was 67.3% (inactive). For `C/C(=N\NC(=O)CSc1nc2ccccc2c(=O)n1Cc1ccc(S(N)(=O)=O)cc1)c1ccc(F)cc1`, the growth was 101% (inactive). Turning to `O=C(/C=C/c1ccco1)c1ccc(Nc2ccnc3cc(Cl)ccc23)cc1`, the growth was 6.28% (active). Consider `CCCN(CCC)CCCNC(=O)c1cc2c(-c3ccc(OC)c(OC)c3)nn(C)c2s1`, for which the growth is -13.4% (active). For `COc1ccc(C2CC(c3cnccn3)=NN2)cc1OC` (configuration not stated), the growth is 46.5% (inactive).

`COc1ccc(-c2nc3c(N)c(CO)cnc3s2)cc1`: the growth was 80.5% (inactive). The same measure for `COc1ccc2c(O)c(/C=C3\N=Nc4ccccc43)oc2c1C[C@H]1CCNC[C@H]1F`: 14.4% (inactive); for `OC(CSc1ccccc1)CN1CCN(c2cccc(Cl)c2)CC1` (configuration not stated): 85.7% (inactive); for `COc1ccc(-c2c(-c3cc(OC)c(OC)c(OC)c3)noc2N)cc1`: 12.5% (inactive). In the case of `O=c1[nH]c(-c2ccc(Cl)cc2)nc2sc3c(c12)CCCC3`, the growth is 90.7% (inactive). The value for `Nc1nc(N(Cc2ccccc2)c2ccccc2)c2cn[nH]c2n1` was 32.8% (inactive). Take `Cc1cc(N2CCSCC2)nc(NC2CCCC(Nc3ccnc4cc(Cl)ccc34)C2)n1` (configuration not stated): the growth is -68.7% (active). Consider `O=C1C=CC(=O)N1c1ccc(Cc2ccc(N3C(=O)C=CC3=O)cc2)cc1`, for which the growth was 9.02% (active). On to `COC1OCC(OS(=O)(=O)c2ccc(C)cc2)C(OC(=O)c2ccccc2)C1OC(=O)c1ccccc1` (configuration not stated), for which the growth is 25.4% (inactive). `CC(=O)O[C@H]1CC[C@]2(C)[C@H]3CC=C4[C@@H]5CC(C)(C)CC[C@]5(C(=O)NCCNCCNCCN)CC[C@@]4(C)[C@]3(C)CC[C@H]2C1(C)C`: the growth was -42.8% (active). The value for `CCn1cc(Cc2cc(C(=O)Nc3cc4cc(OC)c(OC)cc4c(C)n3)ccc2Cl)cn1` was 13.9% (inactive). Take `CCn1cc(C(=O)O)c(=O)c2cc(F)c(N3CCN(S(=O)(=O)c4ccc(Cl)cc4Cl)CC3)cc21`: the growth is -51.7% (active). Regarding `O=C(Cn1nnc2ccccc21)Nc1ccc(-c2nc3ccccc3s2)cc1`, the growth is 90.8% (inactive). `Cc1cc(C)nc(SC2=C(Nc3cccc(Cl)c3)C(=O)N(Cc3ccccc3)C2=O)n1`: the growth is 18.1% [30 µM] (inactive). As for `C/C(CC(C)C)=N/NC(N)=S`, the growth was 86.5% (inactive). The value for `COc1ccc(CCO)cc1` was 64.3% (inactive).

As to `COc1ccccc1-n1c(-c2csc(NC(C)=O)n2)n[nH]c1=S`, the growth is 96.6% (inactive). As to `C(=N/Nc1ncc(-c2cc3cc(-c4ccccc4)ccc3o2)s1)/c1cccs1`, the growth is 96.4% (inactive). On to `COc1ccc(N2C(=O)/C(=C/C(Cl)=C/c3ccc([N+](=O)[O-])cc3)SC2=S)cc1`, for which the growth was -14% (active).

For `Clc1nc(Cl)c2c(ncn2C/C=C\Cn2cnc3c(Cl)nc(Cl)nc32)n1`, the growth was -80.7% (active). On to `O=C1Nc2ccc(Br)cc2/C1=N\N=C/c1cn(Cc2ccccc2)c2ccccc12`, for which the growth is 84.4% (inactive). Regarding `N/C(=N\OC(=O)c1ccccc1)C(Cc1ccccc1)C(=O)NOC(=O)c1ccccc1` (configuration not stated), the growth was -1.14% (active). The value for `O=C(c1nc2ccccc2[nH]1)C1C(c2ccc(Br)cc2)C2CC3CCCC[C@H]3N2[C@@]12C(=O)Nc1cc(Cl)ccc12` (some centres not stated) was 12.4% (inactive); that for `CCOC(=O)c1cc(-c2ccc(OC)cc2)[nH]c1NNC(=O)CCOC` was 90.8% (inactive); that for `S=C(N/N=C/c1ccccn1)Nc1ccccn1` was -13.7% (active). `CN1CCN(Cc2cc(NC(=O)c3cccc(C#Cc4cccc5[nH]nc(N)c45)c3)cc(C(F)(F)F)c2)CC1`: the growth was 0.0221% (active).
